Test results from PubChem BioAssay (EPA / NIEHS).
Active and inactive are the calls of the source. Rule for the calls: active = hit-call score of the fitted dose curve at least 0.9, where 1 is the maximum; inactive = score below 0.9.

Assay: ATG_GRE_CIS: Attagene CIS-FACTORIAL HepG2 Assay for human Glucocorticoid Response Elements (GRE) (AID 2282947)
Details: HepG2 GRE cis-reporter, Attagene multiplex mRNA; actives raise or lower the signal
Procedure: ATG_CIS is a cell-based, multiplexed-readout assay that uses HepG2, a human liver cell line, with measurements taken at 24 hours after chemical dosing in a 24-well plate.ATG_GRE_CIS is one of 52 assay component(s) measured or calculated from the ATG_CIS assay. It is designed to make measurements of mRNA induction, a form of inducible reporter, as detected with fluorescence intensity signals by Reverse transcription polymerase chain reaction (RT-PCR) and Capillary electrophoresis technology.Data from the assay component ATG_GRE_CIS was analyzed into 1 assay endpoint. This assay endpoint, ATG_GRE_CIS, was analyzed with bidirectional fitting relative to DMSO as the negative control and baseline of activity. Using a type of inducible reporter, measures of mRNA for gain or loss-of-signal activity can be used to understand the reporter gene at the transcription factor-level as they relate to the gene NR3C1. Furthermore, this assay endpoint can be referred to as a primary readout, because this assay has produced multiple assay endpoints where this one serves a reporter gene function. To generalize the intended target to other relatable targets, this assay endpoint is annotated to the nuclear receptor intended target family, where the subfamily is steroidal.
Human liver HepG2 cells are transiently transfected with multiple reporter transcription units (MRTUs) in 6-well plates using FuGene 6 reagent (Roche; 3 ml FuGene/1 mg DNA). The MRTU constructs are regulated by a cis-regulating element (promoter). […] A major difference between the CIS and TRANS system is that in CIS activities of endogenous TFs are measured, whereas the TRANS assay evaluates changes in activities of exogenous, chimeric NR-Gal4 proteins. […] At the end of 24 hour incubation, total RNA was isolated using TriZol reagent (Invitrogen). The isolated RNA is then reverse-transcribed using oligo(dT) primer and Mo-MLV reverse transcriptase (Invitrogen) with DNAse I (Ambion) treatment for 30 min. The one-tenth of the produced cDNA was amplified by PCR using Taq DNA polymerase (Invitrogen) and two reporter sequence-specific primers. The PCR products were fluorescently labeled by primer extension with 6-arboxyfluorescein (6-FAM) 5'-labeled reporter sequence-specific primer (2 min at 95 C, 20 s at 68 C and 10 min at 72 C) and these products were digested with 5U of HpaI (New England Biolabs) for 2h at 37 C. The fragments were purified using Qiaquick PCR columns (Qiagen), analyzed on an ABI 3130xL genetic analyzer (Applied Biosystems) with peak positions identified by using a set of X-rhodamine (ROX)-labeled MapMarker1000 molecular weight standards (BioVentures). The raw capillary electrophoresis data was processed using Attagraph software (Attagene).

Row | Compound | outcome | AC50
1 | c1ccc2ncccc2c1 | inactive | 
2 | CCCCCCCCN(C)C | inactive | 
3 | C[C@@H](Oc1ccc(CNC(=O)c2cccnc2Oc2ccc3c(c2)OCO3)c(F)c1)C(=O)O | inactive | 
4 | CCCc1ccccc1 | inactive | 
5 | c1ccc2c(c1)-c1cccc3c1c-2cc1ccccc13 | inactive | 
6 | CNC(C)=O | inactive | 
7 | O=c1[nH]cnc2c1ncn2[C@H]1CC[C@@H](CO)O1 | inactive | 
8 | OCc1ccccc1 | inactive | 
9 | CCCOc1ccc(S(=O)(=O)N2CCN(CC)CC2)cc1-c1nc2c(CC)n(Cc3ccccn3)nc2c(=O)[nH]1 | inactive | 
10 | C=CCc1cc(S(=O)(=O)c2ccc(O)c(CC=C)c2)ccc1O | inactive | 
11 | C[Si](C)(C)C(F)(F)C(F)(F)C(F)(F)F | inactive | 
12 | O=C1CN(N=Cc2ccc([N+](=O)[O-])o2)C(=O)N1 | inactive | 
13 | CCn1nc(C)c2c1C(=O)NCC(c1ccc(O)cc1)=N2 | inactive | 
14 | O=C(O)c1cccc(C(=O)O)c1 | inactive | 
15 | OC(O)(C(F)C(O)(O)C(F)(F)F)C(F)(F)F | inactive | 
16 | OC[C@H]1O[C@@H]2O[C@H]3[C@H](O)[C@@H](O)[C@@H](O[C@H]4[C@H](O)[C@@H](O)[C@@H](O[C@H]5[C@H](O)[C@@H](O)[C@@H](O[C@H]6[C@H](O)[C@@H](O)[C@@H](O[C@H]7[C@H](O)[C@@H](O)[C@@H](O[C@H]1[C@H](O)[C@H]2O)O[C@@H]7CO)O[C@@H]6CO)O[C@@H]5CO)O[C@@H]4CO)O[C@@H]3CO | inactive | 
17 | OCCNCCO | inactive | 
18 | Cc1cccc(O)c1C | inactive | 
19 | FC(F)C(F)(F)COCC1CO1 (stereo not given) | inactive | 
20 | O=C(Cl)C(F)(F)C(F)(F)C(F)(F)C(=O)Cl | inactive | 

Row | Compound | outcome | AC50
21 | CCc1cccc(CC)c1N | inactive | 
22 | O=S1(=O)CCCO1 | inactive | 
23 | O=C(NO)C1(NS(=O)(=O)c2ccc(Oc3ccc(F)cc3)cc2)CCOCC1 | inactive | 
24 | NC(=O)NN=Cc1ccc([N+](=O)[O-])o1 | inactive | 
25 | NCC(F)(F)C(F)(F)C(F)(F)C(F)(F)F | inactive | 
26 | NC(=O)N(O)[C@@H]1COc2cc(OCc3ccccc3)ccc21 | inactive | 
27 | c1ccc2cc3ccccc3cc2c1 | inactive | 
28 | Cc1nccn1-c1ccc(Sc2cccc(C3(C(N)=O)CCOCC3)c2)cc1 |  | 5.85 µM (active)
29 | C[C@]12C=CC(=O)C=C1CC[C@H]1[C@@H]3C[C@@H](O)[C@](O)(C(=O)CO)[C@@]3(C)C[C@H](O)[C@@]12F |  | 0.14 µM (active)
30 | Cc1nc(-c2ccccn2)ncc1C(=O)Nn1cc(C)c2cc(F)ccc21 | inactive | 
31 | OC(CCl)CCl | inactive | 
32 | OCCOCCOCCO | inactive | 
33 | COc1cc2c(c(OC)c1OC)-c1ccc(OC)c(=O)cc1[C@@H](NC(C)=O)CC2 | inactive | 
34 | CCCCOC(=O)c1ccccc1 | inactive | 
35 | CCN(CC)C(=S)SSC(=S)N(CC)CC | inactive | 
36 | CCCCC(CC)C(=O)OCCOCCOCCOC(=O)C(CC)CCCC (stereo not given) | inactive | 
37 | O=S(=O)(O)CCC(F)(F)C(F)(F)C(F)(F)C(F)(F)C(F)(F)C(F)(F)F | inactive | 
38 | CC(C)CCCCCCOC(=O)C1CCCCC1C(=O)OCCCCCCC(C)C (stereo not given) | inactive | 
39 | CCc1ccc(O)c(C(C)(C)C)c1 | inactive | 
40 | COc1cc(C(C)C)c2c(c1)S(=O)(=O)N(COc1cc(=O)n3cccc(OCCN4CCCCC4)c3n1)C2=O |  | 4.22 µM (active)
